Hits are enriched below; roughly 2.5% of the tested compounds scored in any of these assays.
Mcl1 Noxa PPI = Mcl-1/Noxa binding inhibitors, primary screen, biochemical, TR-FRET, 1536-well; TR-FRET Mcl-1/Noxa peptide binding, 2 h; inhibition, % at 21.7 µM; hit rate 1.5% among 220,000;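 active means compounds that cut the protein-peptide binding signal by more than 50% relative to plate controls in a single-dose test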;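 further: His-tagged Mcl-1 with rhodamine Noxa BH3 peptide and terbium anti-His antibody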
Target sequence (Q07820 whole entry, looked up): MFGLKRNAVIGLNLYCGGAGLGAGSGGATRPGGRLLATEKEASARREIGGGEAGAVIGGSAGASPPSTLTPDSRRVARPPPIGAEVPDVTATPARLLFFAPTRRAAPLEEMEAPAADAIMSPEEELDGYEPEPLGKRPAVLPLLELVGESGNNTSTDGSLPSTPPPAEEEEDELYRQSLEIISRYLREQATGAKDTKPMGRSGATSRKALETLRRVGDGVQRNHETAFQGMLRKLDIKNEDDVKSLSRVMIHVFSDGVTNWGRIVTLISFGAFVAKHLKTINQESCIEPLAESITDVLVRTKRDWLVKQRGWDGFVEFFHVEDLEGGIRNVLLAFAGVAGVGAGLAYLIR
14-3-3 Bad inh = inhibitors of 14-3-3 zeta/Bad binding, primary screen, biochemical, TR-FRET, bovine 14-3-3 zeta; hit rate 0.71% among 220,000; TR-FRET 14-3-3zeta/Dy647-pBad peptide displacement, 1 h; inhibition, % at 21.7 µM; 14-3-3 protein zeta/delta (Bos taurus), P63103;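 active means inhibition above about 70%, limit read from the data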
Target sequence (P63103 whole entry, looked up): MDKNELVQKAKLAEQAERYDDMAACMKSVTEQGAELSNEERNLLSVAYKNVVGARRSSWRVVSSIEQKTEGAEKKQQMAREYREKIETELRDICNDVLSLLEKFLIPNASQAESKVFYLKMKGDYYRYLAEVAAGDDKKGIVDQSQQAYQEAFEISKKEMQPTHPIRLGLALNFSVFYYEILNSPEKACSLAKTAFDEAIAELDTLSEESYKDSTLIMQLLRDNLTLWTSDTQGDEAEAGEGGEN
MCL1 BIM primary = inhibitors of MCL1 binding to BIM-BH3, primary screen, biochemical, fluorescence polarization | Induced myeloid leukemia cell differentiation protein Mcl-1 (Homo sapiens), Q07820 | inhibition, % at 10.9 µM | hit rate 0.68% among 320,000 | GST-MCL1 / FITC-Bim-BH3 fluorescence polarization;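 active means inhibition above the mean inhibition of all tested compounds plus 3 SD, set per campaign, cut at about 40% in these data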;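 further: higher means more loss of mP so more displacement of Bim peptide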
Mcl-1 Bim block = inhibitors of Bim peptide binding to Mcl-1, primary screen, biochemical, bead-based flow cytometry, multiplex; Induced myeloid leukemia cell differentiation protein Mcl-1 (Homo sapiens), Q07820; hit rate 0.1% among 190,000; Bim peptide-Mcl-1 binding; inhibition, % at 10 µM; in the data active means inhibition above about 40%
Mcl1-Bid inh = Mcl-1/Bid binding inhibitors, primary screen, biochemical, TR-FRET, 1536-well; Induced myeloid leukemia cell differentiation protein Mcl-1 (Homo sapiens), Q07820; inhibition, % at 21.7 µM; AID 1021, 2008; TR-FRET Mcl-1/Bid-Dy647 peptide binding; hit rate 0.97% among 220,000;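 active means compounds that cut the binding signal by more than half at the single screening dose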;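 further: His-tagged Mcl-1 with europium anti-His antibody binding Bid BH3 peptide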
Numbers stand for hits; [ ] = another dose, or the depositor's remark.

O=C1NNC(c2ccccc2)=N/C1=C\c1ccco1 was read as Mcl1 Noxa PPI 65.0, 14-3-3 Bad inh inactive, MCL1 BIM primary inactive and Mcl1-Bid inh inactive.
Screening COC(=O)N1CCN(c2ccc(OC)cc2)CC1 returned Mcl1 Noxa PPI inactive, 14-3-3 Bad inh inactive, MCL1 BIM primary inactive, Mcl-1 Bim block inactive and Mcl1-Bid inh inactive.
For CC1(C)Cc2ccccc2C(Nn2cnnc2)=N1 the results were Mcl1 Noxa PPI inactive, 14-3-3 Bad inh inactive, MCL1 BIM primary inactive, Mcl-1 Bim block inactive and Mcl1-Bid inh inactive.
`O=C(CNC(=O)c1ccc(S(=O)(=O)N2CCCC2)cc1)N/N=C/c1ccc(Cl)cc1Cl` gave Mcl1 Noxa PPI inactive, 14-3-3 Bad inh inactive, MCL1 BIM primary inactive, Mcl-1 Bim block 98 and Mcl1-Bid inh inactive.
CCc1nn2c(=O)cc(COc3ccc(/C=C4\C(=N)N5N=C(C)SC5=NC4=O)cc3)nc2s1 was read as Mcl1 Noxa PPI 77, 14-3-3 Bad inh inactive, MCL1 BIM primary inactive, Mcl-1 Bim block inactive and Mcl1-Bid inh inactive.
For CC1(C)OC(C)(C)/C(=C/Nc2ccc(O)cc2)C1=O the results were Mcl1 Noxa PPI 57, 14-3-3 Bad inh inactive, MCL1 BIM primary inactive, Mcl-1 Bim block inactive and Mcl1-Bid inh inactive.
O=C1c2ccccc2-c2onc3c(Oc4ccccc4)cc(O)c1c23 was read as Mcl1 Noxa PPI 59, 14-3-3 Bad inh inactive, Mcl-1 Bim block inactive and Mcl1-Bid inh inactive.
O=C(CCCCCN1C(=O)c2ccccc2C1=O)NCc1ccccn1 was read as Mcl1 Noxa PPI inactive, 14-3-3 Bad inh 77, MCL1 BIM primary inactive, Mcl-1 Bim block inactive and Mcl1-Bid inh inactive.
`CCC(C)(C)n1nnnc1C(C(C)C)N(Cc1ccco1)Cc1cc2cc3c(cc2[nH]c1=O)OCO3` (configuration not stated) gave Mcl1 Noxa PPI inactive, 14-3-3 Bad inh inactive, MCL1 BIM primary 46, Mcl-1 Bim block inactive and Mcl1-Bid inh inactive.
`CC1(C)CC(NC(=O)N2c3ccccc3Sc3ccccc32)CC(C)(C)N1` gave Mcl1 Noxa PPI inactive, 14-3-3 Bad inh inactive, MCL1 BIM primary inactive and Mcl1-Bid inh inactive.
Screening Cc1ccc2cccc(Oc3ncnc4scc(-c5ccc(Cl)cc5)c34)c2n1 returned Mcl1 Noxa PPI inactive, 14-3-3 Bad inh inactive, MCL1 BIM primary inactive, Mcl-1 Bim block inactive and Mcl1-Bid inh 99.0.
For COc1cc2c(cc1OC)C(Nn1cnnc1)=NC1(CCCC1)C2 the results were Mcl1 Noxa PPI inactive, 14-3-3 Bad inh inactive, MCL1 BIM primary inactive and Mcl1-Bid inh 91.
For CCn1nc(C)c(NC(=O)/C=C/c2ccc(OC)c(COc3ccc(Cl)cc3Br)c2)c1C the results were Mcl1 Noxa PPI inactive, 14-3-3 Bad inh 77, MCL1 BIM primary inactive, Mcl-1 Bim block inactive and Mcl1-Bid inh 64.
`O=C(Nc1nc(-c2ccco2)cs1)c1ccccc1` gave Mcl1 Noxa PPI 54, 14-3-3 Bad inh inactive, MCL1 BIM primary inactive, Mcl-1 Bim block inactive and Mcl1-Bid inh inactive.
Screening CC(C)Cn1c(N)c(C(=O)COC(=O)c2cc(-c3ccco3)nc3ccccc23)c(=O)n(C)c1=O returned Mcl1 Noxa PPI 97, 14-3-3 Bad inh inactive, MCL1 BIM primary inactive, Mcl-1 Bim block inactive and Mcl1-Bid inh inactive.
For Cc1cc(C)cc(Oc2nn[nH]n2)c1 the results were Mcl1 Noxa PPI inactive, 14-3-3 Bad inh 71, MCL1 BIM primary inactive, Mcl-1 Bim block inactive and Mcl1-Bid inh inactive.
Screening CCCCc1ccc(NC(=O)CN2NS(=O)(=O)c3ccccc3C2=O)cc1 returned Mcl1 Noxa PPI inactive, 14-3-3 Bad inh inactive, MCL1 BIM primary inactive, Mcl-1 Bim block inactive and Mcl1-Bid inh inactive.
For COc1cccc(-c2cc(C(F)(F)F)nc(N3CCOCC3)n2)c1 the results were Mcl1 Noxa PPI inactive, 14-3-3 Bad inh inactive, MCL1 BIM primary inactive, Mcl-1 Bim block inactive and Mcl1-Bid inh inactive.
For O=C(O)C1CCCCC1C(=O)NCCc1ccncc1 (configuration not stated) the results were Mcl1 Noxa PPI inactive, 14-3-3 Bad inh 72, MCL1 BIM primary inactive, Mcl-1 Bim block inactive and Mcl1-Bid inh inactive.
COc1cc(CN2CCC(C(=O)N3CCCC(C)C3)CC2)cc(Br)c1O (configuration not stated) was read as Mcl1 Noxa PPI inactive, 14-3-3 Bad inh 79, MCL1 BIM primary inactive, Mcl-1 Bim block inactive and Mcl1-Bid inh inactive.
For COC(=O)C(CC(C)C)NC(=O)c1ccc(F)cc1 (configuration not stated) the results were Mcl1 Noxa PPI inactive, 14-3-3 Bad inh inactive, MCL1 BIM primary inactive, Mcl-1 Bim block inactive and Mcl1-Bid inh 98.
For CC(C)C(=O)Nc1ccc(C(=O)CN2C(=O)NC3(CCOc4ccccc43)C2=O)cc1 (configuration not stated) the results were MCL1 BIM primary inactive.
`COCCn1c(SCC(=O)Nc2ccccc2C)nc2c(oc3ccccc32)c1=O` gave Mcl1 Noxa PPI inactive, 14-3-3 Bad inh inactive, MCL1 BIM primary inactive, Mcl-1 Bim block inactive and Mcl1-Bid inh 54.4.
`O=C(Nc1nc2c(F)cc(F)cc2s1)C1CC(=O)N(Cc2ccco2)C1` (configuration not stated) gave Mcl1 Noxa PPI 59, 14-3-3 Bad inh inactive, MCL1 BIM primary inactive and Mcl1-Bid inh inactive.
For CCN1CCN(CCNC(=O)c2ccc(/C=C3/Sc4ccccc4N(Cc4ccccc4C)C3=O)cc2)CC1 the results were Mcl1 Noxa PPI inactive, 14-3-3 Bad inh 70.3, Mcl-1 Bim block inactive and Mcl1-Bid inh inactive.
`Cc1cccc(CN2C(=O)NC(c3ccccc3)(c3ccccc3)C2=O)c1` gave MCL1 BIM primary inactive.
`O=C(O)CCCC(=O)Nc1ccc(Oc2ncnc3cc(Cl)ccc23)nc1` gave Mcl1 Noxa PPI inactive, 14-3-3 Bad inh inactive, MCL1 BIM primary inactive and Mcl1-Bid inh inactive.
Screening C#CCOCCOCCOCCNc1nc(N2CCN(C(=O)[C@H](CCCCN)n3cc([C@@H](N)CO)nn3)CC2)nc(N2CCN(C(=O)[C@H](Cc3cc4ccccc4[nH]3)n3cc([C@@H](N)Cc4ccc(O)cc4)nn3)CC2)n1 returned Mcl1 Noxa PPI inactive, 14-3-3 Bad inh inactive, MCL1 BIM primary inactive, Mcl-1 Bim block inactive and Mcl1-Bid inh inactive.
For CC(NC(=O)c1ccc(CS(C)(=O)=O)cc1)C1CC2CCC1C2 (configuration not stated) the results were MCL1 BIM primary inactive.
`CC(=O)Nc1ccc(NC(=O)CCCCCN2C(=O)c3ccccc3C2=O)cc1` gave Mcl1 Noxa PPI inactive, 14-3-3 Bad inh inactive, MCL1 BIM primary inactive, Mcl-1 Bim block inactive and Mcl1-Bid inh inactive.
`Cc1ccc2nc(SCC(=O)N3CCN(C(=O)c4ccco4)CC3)[nH]c2c1` gave Mcl1 Noxa PPI inactive, 14-3-3 Bad inh inactive, MCL1 BIM primary inactive, Mcl-1 Bim block inactive and Mcl1-Bid inh inactive.
For CCOc1cc(/C=C2\C(=O)NN(c3ccccc3)C2=O)cc([N+](=O)[O-])c1O the results were Mcl1 Noxa PPI 50.5, 14-3-3 Bad inh inactive, MCL1 BIM primary inactive, Mcl-1 Bim block inactive and Mcl1-Bid inh inactive.
CC1=CC(=Nc2c(C)n(C)n(-c3ccccc3)c2=O)C=C(C)C1=O was read as Mcl1 Noxa PPI inactive, 14-3-3 Bad inh inactive, MCL1 BIM primary inactive, Mcl-1 Bim block inactive and Mcl1-Bid inh inactive.
Cc1cc(C)n2nc(C(=O)N/N=C/c3cccc(Cl)c3)nc2n1 was read as Mcl1 Noxa PPI inactive, 14-3-3 Bad inh inactive, MCL1 BIM primary inactive and Mcl1-Bid inh inactive.

Assay outcomes: PubChem BioAssay, several laboratories
